From PubChem BioAssay (NCI) come the findings set out here.

Where “and” joins values, the source holds several entries; their conditions need not be identical. Identical values can stand only once. About 83,000 compounds went through this panel and 20% of them were active in at least one assay; those are over-represented in the sample as a whole.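 48-hour exposure, single concentration, 96-well plates; percent growth endpoint where 0 means no net growth. Active: below 10.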 Calls of active or inactive are those of the source. Where a SMILES comes first, the peptide text is derived from it. The star is where a group is joined. Trt = c1ccc(C(c2ccccc2)(c2ccccc2)*)cc1; Cbz = O=C(OCc1ccccc1)*

Test systems include HCT-15 colon; HT29 colon; SNB-75 CNS; SNB-19 CNS; U251 CNS; PC-3 prostate; SK-MEL-5 melanoma; UACC-62 melanoma; SK-MEL-28 melanoma; LOX IMVI melanoma.
Common to all, as to assay: NCI-60 one-dose screen, 48 h (100 = growth as untreated, 0 = no growth, -100 = all killed)
Details in all cases: 10 µM unless noted

As for `CN(Cc1cnc2nc(N)nc(N)c2n1)c1ccc(C(=O)NC(CCC(=O)O)C(=O)O)cc1` (stereo not drawn), the growth in the assay on HCT-15 colon is 26.4% (inactive); in the assay on HT29 colon it was 27.6% (inactive); in the assay on SNB-75 CNS, 59.6% (inactive); in the assay with SNB-19 CNS, 47.2% (inactive); with U251 CNS it was 35.7% (inactive); with PC-3 prostate it was 62.1% (inactive). Besides, the growth in the assay with SK-MEL-5 melanoma is 23.3% (inactive); in the assay on UACC-62 melanoma, 21.2% (inactive); in the assay with SK-MEL-28 melanoma, 62.2% (inactive).

For the compound `O=C1C2=C(Nc3cc([N+](=O)[O-])ccc3N2)OC1c1c2ccccc2cc2ccccc12` (stereo not drawn), the growth is 20.5% (inactive) in the assay with HCT-15 colon; 51.4% (inactive) in the assay on HT29 colon; 52.4% (inactive) in the assay on SNB-75 CNS; 40.2% (inactive) in the assay with SNB-19 CNS; 31.4% (inactive) in the assay with U251 CNS; 20.5% (inactive) with PC-3 prostate. For the same compound, the growth in the assay with SK-MEL-5 melanoma was 56.7% (inactive); with UACC-62 melanoma, 44.6% (inactive); with SK-MEL-28 melanoma, 77.5% (inactive).

Take `NC1=CC(=O)c2ccccc2C1=O`: the growth in the assay on HCT-15 colon is 61.5% (inactive); in the assay with HT29 colon it was 94.7% (inactive); in the assay with SNB-75 CNS, 89.2% (inactive); in the assay with SNB-19 CNS, 96.3% (inactive); in the assay on U251 CNS, 66.7% (inactive); in the assay with PC-3 prostate it was 55.6% (inactive). In addition, the growth with SK-MEL-5 melanoma was 22.9% (inactive); in the assay on UACC-62 melanoma it was 60.8% (inactive); in the assay on LOX IMVI melanoma it was 24.5% (inactive); in the assay with SK-MEL-28 melanoma, 103% (inactive).

For the compound `O=C(Nc1cccc(Br)c1)Oc1ccc(Cl)c2cccnc12`, the growth in the assay with HCT-15 colon was 10.9% [100 µM] (inactive); in the assay on HT29 colon it was 70.5% [100 µM] (inactive); in the assay with SNB-75 CNS, 3.16% [100 µM] (active); in the assay with SNB-19 CNS, 27.8% [100 µM] (inactive); in the assay with PC-3 prostate it was 20.2% [100 µM] (inactive); in the assay with SK-MEL-5 melanoma it was 9.3% [100 µM] (active). Further, the figures for the growth in the assay with UACC-62 melanoma, in the assay with LOX IMVI melanoma and with SK-MEL-28 melanoma were -30.4% [100 µM] (active), 4.16% [100 µM] (active) and 25% [100 µM] (inactive), respectively.

As to `c1ccc2c(c1)Nc1cc3ccccc3cc1N2`, the growth with HCT-15 colon is 17.5% (inactive); in the assay with HT29 colon, 14.7% (inactive); with SNB-75 CNS it was 32.6% (inactive); in the assay with SNB-19 CNS, 57.1% (inactive); with U251 CNS, 43% (inactive); in the assay with PC-3 prostate, 24.9% (inactive). The growth is -75.7% (active) with SK-MEL-5 melanoma, 52.9% (inactive) in the assay with UACC-62 melanoma and 83.3% (inactive) in the assay with SK-MEL-28 melanoma.

In the case of `COc1ccccc1/C=C\C(=O)c1ccccc1`, the growth with HCT-15 colon is 70.2% (inactive); in the assay on HT29 colon, 41.9% (inactive); in the assay on SNB-75 CNS it was 77.8% (inactive); in the assay on SNB-19 CNS it was 79.4% (inactive); in the assay with PC-3 prostate, 61.8% (inactive); in the assay with SK-MEL-5 melanoma, 72.3% (inactive). The growth in the assay on UACC-62 melanoma is 77.2% (inactive); with LOX IMVI melanoma, 28.6% (inactive); with SK-MEL-28 melanoma it was 94.9% (inactive).

Consider `COc1ccc(N=N/N=c2\sc3cc(OC)ccc3n2C)cc1`, for which the growth with HCT-15 colon was 98.9% (inactive); with HT29 colon, 78.9% (inactive); with SNB-75 CNS, 101% (inactive); in the assay with U251 CNS it was 77.7% (inactive); in the assay with PC-3 prostate, 77.9% (inactive); with SK-MEL-5 melanoma it was 84.6% (inactive). The results for the growth in the assay on UACC-62 melanoma, in the assay on LOX IMVI melanoma and in the assay with SK-MEL-28 melanoma were 83.1% (inactive), 105% (inactive) and 94% (inactive), respectively.

In the case of `CCOc1ccc(-c2nc3ccc(-c4nc5ccc(N6CCN(C)CC6)cc5[nH]4)cc3[nH]2)cc1`, the growth in the assay with HCT-15 colon is 23.7% (inactive); with HT29 colon, -68.3% (active); in the assay on SNB-75 CNS, -90.2% (active); with U251 CNS it was -98.1% (active); in the assay on PC-3 prostate, -47.8% (active); in the assay with SK-MEL-5 melanoma it was -96.7% (active). Also, the growth in the assay with UACC-62 melanoma was -96.5% (active); in the assay with LOX IMVI melanoma, -88% (active); in the assay with SK-MEL-28 melanoma, -88.6% (active).

Consider `COC(=O)C(CSC(c1ccccc1)(c1ccccc1)c1ccccc1)NC(=O)C(CC(N)=O)NC(=O)OCc1ccccc1` (stereo not drawn) (Cbz-Asn-Cys(Trt)-OMe; configuration not given here), for which the growth in the assay with HCT-15 colon was 13.7% (inactive); in the assay on HT29 colon, 33.7% (inactive); in the assay on SNB-75 CNS, 20.3% (inactive); in the assay with SNB-19 CNS it was 56.2% (inactive); in the assay with PC-3 prostate, 36.9% (inactive); with SK-MEL-5 melanoma it was 14.1% (inactive). The growth in the assay with UACC-62 melanoma was -11.7% (active); in the assay on SK-MEL-28 melanoma, 24.4% (inactive).

Consider `Oc1c(Cl)c2ccccc2c2ccccc12`, for which the growth in the assay on HCT-15 colon is 112% (inactive); in the assay with HT29 colon, 103% (inactive); with SNB-75 CNS, 88.2% (inactive); with PC-3 prostate, 97.5% (inactive); in the assay with SK-MEL-5 melanoma, 101% (inactive); in the assay with UACC-62 melanoma, 107% (inactive). For the same compound, the growth with SK-MEL-28 melanoma is 108% (inactive).

For the compound `COC(=O)Nc1nc2ccc(C(=O)c3ccccc3)cc2[nH]1`, the growth was 30.2% (inactive) and 14.1% (inactive) and 15.8% (inactive) in the assay with HCT-15 colon; 4% (active) and 5.13% (active) and 2.8% (active) with HT29 colon; 8.68% (active) and 89.4% (inactive) and 23.9% (inactive) with SNB-75 CNS; 33.6% (inactive) and 14.3% (inactive) and 33.1% (inactive) in the assay on SNB-19 CNS; 30.5% (inactive) and 18.6% (inactive) and 16.7% (inactive) in the assay with PC-3 prostate; 8.39% (active) and 4.91% (active) and -9.41% (active) in the assay with SK-MEL-5 melanoma. Moreover, the growth with UACC-62 melanoma is 47.8% (inactive) and 31.1% (inactive) and 37.4% (inactive); in the assay with SK-MEL-28 melanoma, 48.9% (inactive) and 61.5% (inactive) and 55.6% (inactive).

Consider `Cn1c2c(c3ccccc31)CCN1C[C@@H]3CCCC[C@H]3C[C@@H]21`, for which the growth in the assay on HCT-15 colon is 9.14% (active); in the assay with HT29 colon it was 1.8% (active); in the assay on SNB-75 CNS, -21.7% (active); with PC-3 prostate, 23% (inactive); in the assay with SK-MEL-5 melanoma, -16.1% (active); in the assay with UACC-62 melanoma, 18.4% (inactive). The growth was 15.6% (inactive) with LOX IMVI melanoma and 31.1% (inactive) in the assay on SK-MEL-28 melanoma.

With `C=C(Cl)C(=NC(C)(C)C)Nc1ccccc1C`, the growth with HCT-15 colon was 101% (inactive); in the assay with HT29 colon, 37.6% (inactive); with SNB-75 CNS it was 85.7% (inactive); in the assay on U251 CNS it was 83.9% (inactive); with PC-3 prostate, 77.3% (inactive); in the assay on SK-MEL-5 melanoma, 95.4% (inactive). The growth in the assay with UACC-62 melanoma is 59.7% (inactive); with LOX IMVI melanoma, 81.1% (inactive); with SK-MEL-28 melanoma, 98.4% (inactive).
